PubChem BioAssay (NCATS)
Several values for one entry are separate records, joined by “and”; a condition that tells them apart may be missing. Identical values can stand only once. Records with an inconclusive call do not appear. A structure can be active in one record and inactive in another. Unmarked numbers belong to inactive results. Activity calls are given as the source filed them. The call rests on the fitted dose curve; in most records, active means well fitted cell-killing curve with a large enough effect in the repeat runs; inconclusive means weak or mixed curves; inactive means flat fitted curve, though single readings scatter.

Experiment: qHTS assay for small molecule agonists of the antioxidant response element (ARE) signaling pathway measured by Nrf2-dependant transcriptional activity - cell viability counter screen (AID 720653)
Conditions: ARE-bla HepG2 viability, CellTiter-Glo ATP luminescence, 16 h; max response: active compounds read low
Description: National Center for Advancing Translational Sciences [NCATS] NIH Chemical Genomics Center [NCGC] U.S. Environmental Protection Agency [EPA] National Institutes of Environmental Health Sciences [NIEHS] National Toxicology Program [NTP] Assay Overview: Oxidative stress has been implicated in the pathogenesis of a variety of diseases ranging from cancer to neurodegeneration. The antioxidant response element (ARE) signaling pathway plays an important role in the amelioration of oxidative stress. The CellSensor ARE-bla HepG2 cell line (Invitrogen) can be used for analyzing the Nrf2/antioxidant response signaling pathway. Nrf2 (NF-E2-related factor 2) and Nrf1 are transcription factors that bind to AREs and activate these genes. The CellSensor ARE-bla HepG2 cell line contains a beta-lactamase reporter gene under control of the Antioxidant Response Element (ARE) stably integrated into HepG2 cells. The activation of the report gene under culture conditions can be detected by fluorescence intensity. The cytotoxicity of the compounds against the ARE-bla HepG2 cell line was quantified by measuring the intracellular ATP content.
Assay Protocol Summary: ARE-bla HepG2 cells were dispensed at 2,000 cells/5 ul/well in 1536-well black wall/clear bottom plates using a Multidrop Combi (ThermoFisher Scientific, Waltham, MA) dispenser. After the assay plates were incubated at 37C/5% CO2 for 5 hrs, 23 nL of compounds dissolved in DMSO, positive controls or DMSO only was transferred to the assay plate by a pintool work station (Kalypsys, San Diego, CA). The plates were incubated at 37C/5% CO2 for 16 hrs. After 1 uL of LiveBLAzer B/G FRET substrate was added using a Flying Reagent Dispenser (FRD) (Aurora Discovery, San Diego, CA), the assay plates were incubated at room temperature for 2 hrs. The fluorescence intensity was measured by an Envision (PerkinElmer, Shelton, CT) plate reader. Cell viability using CellTiter Glo viability assay (Promega, Madison, WI) was also measured by adding 4 ul/well of CellTiter-Glo reagent into the same assay plate using a FRD. After 30 min incubation at room temperature, the luminescence intensity in the plates was measured using a ViewLux (PerkinElmer) plate reader.
On the % scale 0 is the no-effect control and ±100 the full control effect; potency means the concentration at half of the fitted maximal effect.

Structure (SMILES)	max response	Potency
COc1ccc(C)cc1N	-10.4%	
C=CC1CO1 (stereo not given)	-12.7%	
Nc1cnn([C@@H]2O[C@H](CO)[C@@H](O)[C@H]2O)c(=O)n1	20.2%	
Brc1cc(Oc2cc(Br)c(Br)c(Br)c2Br)c(Br)c(Br)c1Br	3.78% and -22.3%	
CCCCC(CC)COC(=O)COc1ccc(Cl)cc1Cl (stereo not given)	-8.61% and -1.82%	
CCCCCCCCC1CO1 (stereo not given)	14.9%	
Cc1ccc(N)cc1[N+](=O)[O-]	-10.7%	
Clc1nc2ccccc2nc1Cl	0.874%	
C=C1CC[C@H](O)C/C1=C/C=C1\CCC[C@]2(C)[C@@H]([C@H](C)CCCC(C)C)CC[C@@H]12	-9.05%	
CCOC(=O)C1OC1c1ccccc1 (stereo not given)	8.37%	
NC(=O)Nc1nc2ccccc2[nH]1	-9.91%	
CN(C)c1ccc(Cc2ccc(N(C)C)cc2)cc1	-17.1% and 8.5%	
C[Si](C)(C)Cl	-8.15%	
Cc1c2ccccc2c(C)c2c1ccc1ccccc12	-7.46%	44.7 µM (active)
C=CC(=O)OCCCCCCOC(=O)C=C	-16.8% and -7.99%	
Brc1cc(Br)c(Oc2cc(Br)c(Br)cc2Br)cc1Br	-7.08%	
CCCC(=O)OC(=O)CCC	-5.41% and 18.3%	
Cc1cc(-c2ccc(N=Nc3cc(S(=O)(=O)O)c4ccccc4c3N)c(C)c2)ccc1N=Nc1cc(S(=O)(=O)O)c2ccccc2c1N	-27.3%	
CCc1ccc(C(c2ccc(CC)cc2)C(Cl)Cl)cc1	-5.77%	
CC(=O)OCc1ccc2c(c1)OCO2	-6.13%	

Structure (SMILES)	max response	Potency
Brc1ccc(-c2ccccc2)cc1	-10.1%	
COc1ccc([N+](=O)[O-])cc1N	-6.61% and -1.85%	
O=C(OCc1ccccc1)c1ccccc1O	4.39% and 10%	
S=C(NC1CCCCC1)NC1CCCCC1	-8.66%	
Cc1cc2nc(N)sc2cc1C	-19.7%	
Nc1ccccc1O	-24.7%	
O=[N+]([O-])c1cc(Cl)c(Cl)c(Cl)c1Cl	-4.59%	
O=[N+]([O-])c1ccc(F)cc1F	13.3%	
Cc1cc(=O)oc2cc(O)cc(O)c12	0.736%	
Cc1ccc2ccc3cccc4ccc1c2c34	2.48%	
CC(=O)OC(C(=O)c1ccccc1)c1ccccc1 (stereo not given)	-8.03%	
OCC(CO)(CBr)CBr	9.25% and 7.51%	
CCCCC(CC)COP(=O)(OCC(CC)CCCC)OCC(CC)CCCC (stereo not given)	-10.8%	
Cc1ccc(C(=O)O)cc1[N+](=O)[O-]	-1.34%	
c1ccc(SCCSc2ccccc2)cc1	1.28%	
Nc1cc(C(=O)O)c(O)c(S(=O)(=O)O)c1	2.52%	
CC(C)S	14.7%	
C/C=C1/C(=O)C[C@H]2[C@@H]3CCC4=CC(=O)CC[C@]4(C)[C@H]3CC[C@]12C	-1.31%	
OC1CCCCC1	16.5%	
